# From PubChem BioAssay (NCATS)
# Records with an inconclusive call do not appear. Where a call stands in place of a potency, no number is given. Active and inactive are the calls of the source. Calls follow the shape of the dose curve; as a rule, active = well fitted curve in the direction sought with a large enough effect; inconclusive = small, poorly fitted or top-dose-only effect, or another doubt; inactive = no such curve, though single readings can be large; an effect the other way counts as inactive or inconclusive.
# Experiments:
# [1] = qHTS assay to identify small molecule inhibitors of chordoma cells - UCH-2 (AID 1259356); also: series mostly up to about 46 µM
# [2] = P-glycoprotein substrates identified in KB-8-5-11 adenocarcinoma cell line, qHTS therapeutic library screen (AID 1346987); also: nearly all actives have a fitted effect of over 65% in size
# Procedure, shortened: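 Luminescence from CellTiter-Glo, read 5 min after addition, quantified survival of KB-8-5-11 (P-gp-overexpressing) cells exposed to compounds for 72 h. AC50 was derived from concentration-response curves.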
# [3] = P-glycoprotein substrates identified in KB-3-1 adenocarcinoma cell line, qHTS therapeutic library screen (AID 1346986); also: nearly all actives have a fitted effect of over 60% in size
# Procedure, shortened: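 Viability read by CellTiter-Glo after 72 h compound exposure in dose-response of KB-3-1 and KB-8-5-11 (P-gp-high) cells. Hits needed AC50 < 10 uM, >50% maximum response and curve class -1.1 to -2.4. Cherry-picks retested ± tariquidar, including pcDNA/MDR-19 HEK-293 pair.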
smiles,measurement,setting,value
CC1CCC(C(C)C)C(OC(=O)c2ccccc2N)C1 (stereo not drawn),Potency,[1],inactive
same,Potency,[2],inactive
S=C(S)N1CCNCC1,Potency,[1],inactive
same,Potency,[2],inactive
OC[C@@H](O)[C@H]1O[C@@H]2O[C@H](C(Cl)(Cl)Cl)O[C@@H]2[C@H]1O,Potency,[1],inactive
same,Potency,[2],inactive
c1cc2c(c(NC3=NCCN3)c1)CCCC2,Potency,[1],inactive
same,Potency,[2],inactive
C[N+]1(C)[C@@H]2CC[C@H]1CC(OC(=O)c1c[nH]c3ccccc13)C2 (stereo partly drawn),Potency,[1],inactive
same,Potency,[2],inactive
CCCCNCC(O)c1ccc(O)cc1 (stereo not drawn),Potency,[1],inactive
same,Potency,[2],inactive
COC(=O)[C@@H]1[C@H]2CC[C@@H](C[C@H]1OC(=O)c1ccccc1)N2C,Potency,[1],inactive
same,Potency,[2],inactive
COC1CC(O[C@H]2CC[C@@]3(C)C(=CCC4C3C(O)[C@@H](O)[C@]3(C)[C@@H](C(C)=O)CC[C@]43O)C2)OC(C)C1OC1CC(OC)C(OC2OC(C)C(O)C(O)C2O)C(C)O1 (stereo partly drawn),outcome,[3],inactive [at 9.29 µM]
same,outcome,[2],inactive [at 9.29 µM]
Clc1ccc(C2(Cn3cncn3)OCCO2)c(Cl)c1,Potency,[1],inactive
same,Potency,[2],inactive
CNC(=O)OCC[N+](C)(C)C,Potency,[1],inactive
same,Potency,[2],inactive
F/C(COc1ccc2c(c1)[nH]c1ccccc12)=C1/CN2CCC1CC2,Potency,[1],inactive
same,Potency,[2],inactive
COc1cc(CCNCc2ccccc2O)c(OC)cc1C#N,Potency,[3],inactive
CCc1c(C(=O)C(N)=O)c2c(OCC(=O)OC)cccc2n1Cc1ccccc1,Potency,[3],inactive
same,Potency,[2],inactive
CC(C)(C)c1cc(C(C)(C)C)c2c(c1)C(O)(C(F)(F)F)C(=O)O2 (stereo not drawn),Potency,[3],inactive
same,Potency,[2],inactive
O=C(O)c1ccnc2cc(C(OCCN3CCCCC3)c3ccccc3Cl)[nH]c12 (stereo not drawn),Potency,[3],inactive
same,Potency,[2],inactive
C[C@@H]1C(=O)O[C@H]2[C@H](O)[C@@]34[C@@H]5OC(=O)[C@@]3(O[C@@H]3OC(=O)[C@@H](O)[C@@]34[C@H](C(C)(C)C)[C@H]5O)[C@@]12O,Potency,[3],inactive
same,Potency,[2],inactive
Cn1ncnc1COc1nn2c(-c3c(F)cccc3F)nnc2cc1C1CCC1,Potency,[3],inactive
same,Potency,[2],inactive
CC(N)Cc1c[nH]c2ccccc12 (stereo not drawn),Potency,[3],inactive
same,Potency,[2],inactive
C=C(C)[C@H]1O[C@H]2CC[C@@]3(C)[C@@](O)(CC[C@H]4[C@@H]5OC(C)(C)[C@H]6C[C@@H]7C(=C)Cc8c(Cl)cc9[nH]c(c5c9c8[C@@]76O)[C@@]43C)[C@]23O[C@@H]3[C@H]1O,Potency,[3],inactive
same,Potency,[2],inactive
COc1c(C(C)C)cc2c(c1O)[C@@]1(C(=O)O)CCCC(C)(C)C1CC2 (stereo partly drawn),Potency,[3],inactive
same,Potency,[2],inactive
COC(=O)C1(C)CCC(O)C2(C)c3c(O)cc(C(C)C)cc3C(O)C(OC(C)=O)C12 (stereo not drawn),Potency,[3],inactive
same,Potency,[2],inactive
COc1cc(C(=O)O[C@H]2[C@@H]3C=CO[C@@H](O[C@@H]4O[C@H](CO)[C@@H](O)[C@H](O)[C@H]4O)[C@@H]3[C@@]3(CO)O[C@@H]23)ccc1O,Potency,[3],inactive
same,Potency,[2],inactive
